Test results from the supplement of paper PMC10849652.
About 7,900 targets were measured; listed, in parts, are those with a hit and a random draw of the rest. About 0.6% of all pairs of compound and target were hits. Unmarked numbers belong to inactive results.

Experiments:
Test in all cases: log2 fold change, soluble protein after heating vs DMSO (PISA); higher = thermal stabilisation; K562 cells, 10 uM, 30 min; active = over 0.2 and 3.5 SD of the protein, either way, in both replicates (recomputed)
[1] = compound: CS(=O)(=O)c1ccc(-c2cnc(N)c(C(=O)Nc3ccccc3)n2)cc1
Procedure, shortened: (§1)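 K562 cells (2×10^6 cells/mL) were treated with 10 μM compound for 30 min, and aliquots were heated for 3 min over 48°C-58°C. Pooled aliquots were extracted in PBS with 0.5% NP-40 at 4°C, and the supernatant after 21,000xg for 90 min was measured by TMTpro 16plex LC-MS/MS with channel sums equalised. Reported thermal stability, relative to control samples and from duplicates, is a log2 fold change.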

crizotinib = compound: C[C@@H](Oc1cc(-c2cnn(C3CCNCC3)c2)cnc1N)c1c(Cl)ccc(F)c1Cl [crizotinib]
Procedure, shortened: as §1

[2] = compound: C[C@@H]1COCCN1C2=NC(=NC(=C2)C3(CC3)S(=O)(=O)C)C4=C5C=CNC5=CC=C4
Procedure, shortened: as §1

[3] = compound: C[C@H](C1=CC=C(C=C1)C(=O)NC2=C3C=CNC3=NC=C2)N
Procedure, shortened: as §1

duvelisib = compound: C[C@H](Nc1ncnc2nc[nH]c12)c1cc2cccc(Cl)c2c(=O)n1-c1ccccc1 [duvelisib]
Procedure, shortened: as §1

gandotinib = compound: Cc1cc(Nc2cc(CN3CCOCC3)c3nc(C)c(Cc4ccc(Cl)cc4F)n3n2)n[nH]1 [gandotinib]
Procedure, shortened: as §1

tozasertib = compound: Cc1cc(Nc2cc(N3CCN(C)CC3)nc(Sc3ccc(NC(=O)C4CC4)cc3)n2)n[nH]1 [tozasertib]
Procedure, shortened: as §1

[4] = compound: Cc1cc(SCc2sc(-c3ccc(C(F)(F)F)cc3)nc2C)ccc1OCC(=O)O
Procedure, shortened: as §1

doramapimod = compound: Cc1ccc(-n2nc(C(C)(C)C)cc2NC(=O)Nc2ccc(OCCN3CCOCC3)c3ccccc23)cc1 [doramapimod]
Procedure, shortened: as §1

ispinesib = compound: Cc1ccc(C(=O)N(CCCN)[C@@H](c2nc3cc(Cl)ccc3c(=O)n2Cc2ccccc2)C(C)C)cc1 [ispinesib]
Procedure, shortened: as §1

bafetinib = compound: Cc1ccc(NC(=O)c2ccc(CN3CC[C@H](N(C)C)C3)c(C(F)(F)F)c2)cc1Nc1nccc(-c2cncnc2)n1 [bafetinib]
Procedure, shortened: as §1

[5] = compound: Cc1cccc(CC(=O)N2CCc3c2ccc(-c2cn(C)c4ncnc(N)c24)c3F)n1
Procedure, shortened: as §1

nilotinib = compound: Cc1cn(-c2cc(NC(=O)c3ccc(C)c(Nc4nccc(-c5cccnc5)n4)c3)cc(C(F)(F)F)c2)cn1 [nilotinib]
Procedure, shortened: as §1

[6] = compound: Cc1nc(Nc2n[nH]c3c2CN(C(=O)N[C@H](CN(C)C)c2ccccc2)C3(C)C)c2sccc2n1
Procedure, shortened: as §1

dasatinib = compound: Cc1nc(Nc2ncc(C(=O)Nc3c(C)cccc3Cl)s2)cc(N2CCN(CCO)CC2)n1 [dasatinib]
Procedure, shortened: as §1

[7] = compound: Cc1ncc(-c2ccnc(Nc3ccc(S(C)(=O)=O)cc3)n2)n1C(C)C
Procedure, shortened: as §1

[8] = compound: Cn1cc(-c2ccc3c(c2)CCN3C(=O)Cc2cccc(C(F)(F)F)c2)c2c(N)ncnc21
Procedure, shortened: as §1

[9] = compound: Cn1cc(-c2ccc3nnc(C(F)(F)c4ccc5ncccc5c4)n3n2)cn1
Procedure, shortened: as §1

tipifarnib = compound: Cn1cncc1[C@@](N)(c1ccc(Cl)cc1)c1ccc2c(c1)c(-c1cccc(Cl)c1)cc(=O)n2C [tipifarnib]
Procedure, shortened: as §1

mubritinib = compound: FC(F)(F)c1ccc(/C=C/c2nc(COc3ccc(CCCCn4ccnn4)cc3)co2)cc1 [mubritinib]
Procedure, shortened: as §1

Chain of UniProt Q29RF7 (Q29RF7 whole entry, looked up): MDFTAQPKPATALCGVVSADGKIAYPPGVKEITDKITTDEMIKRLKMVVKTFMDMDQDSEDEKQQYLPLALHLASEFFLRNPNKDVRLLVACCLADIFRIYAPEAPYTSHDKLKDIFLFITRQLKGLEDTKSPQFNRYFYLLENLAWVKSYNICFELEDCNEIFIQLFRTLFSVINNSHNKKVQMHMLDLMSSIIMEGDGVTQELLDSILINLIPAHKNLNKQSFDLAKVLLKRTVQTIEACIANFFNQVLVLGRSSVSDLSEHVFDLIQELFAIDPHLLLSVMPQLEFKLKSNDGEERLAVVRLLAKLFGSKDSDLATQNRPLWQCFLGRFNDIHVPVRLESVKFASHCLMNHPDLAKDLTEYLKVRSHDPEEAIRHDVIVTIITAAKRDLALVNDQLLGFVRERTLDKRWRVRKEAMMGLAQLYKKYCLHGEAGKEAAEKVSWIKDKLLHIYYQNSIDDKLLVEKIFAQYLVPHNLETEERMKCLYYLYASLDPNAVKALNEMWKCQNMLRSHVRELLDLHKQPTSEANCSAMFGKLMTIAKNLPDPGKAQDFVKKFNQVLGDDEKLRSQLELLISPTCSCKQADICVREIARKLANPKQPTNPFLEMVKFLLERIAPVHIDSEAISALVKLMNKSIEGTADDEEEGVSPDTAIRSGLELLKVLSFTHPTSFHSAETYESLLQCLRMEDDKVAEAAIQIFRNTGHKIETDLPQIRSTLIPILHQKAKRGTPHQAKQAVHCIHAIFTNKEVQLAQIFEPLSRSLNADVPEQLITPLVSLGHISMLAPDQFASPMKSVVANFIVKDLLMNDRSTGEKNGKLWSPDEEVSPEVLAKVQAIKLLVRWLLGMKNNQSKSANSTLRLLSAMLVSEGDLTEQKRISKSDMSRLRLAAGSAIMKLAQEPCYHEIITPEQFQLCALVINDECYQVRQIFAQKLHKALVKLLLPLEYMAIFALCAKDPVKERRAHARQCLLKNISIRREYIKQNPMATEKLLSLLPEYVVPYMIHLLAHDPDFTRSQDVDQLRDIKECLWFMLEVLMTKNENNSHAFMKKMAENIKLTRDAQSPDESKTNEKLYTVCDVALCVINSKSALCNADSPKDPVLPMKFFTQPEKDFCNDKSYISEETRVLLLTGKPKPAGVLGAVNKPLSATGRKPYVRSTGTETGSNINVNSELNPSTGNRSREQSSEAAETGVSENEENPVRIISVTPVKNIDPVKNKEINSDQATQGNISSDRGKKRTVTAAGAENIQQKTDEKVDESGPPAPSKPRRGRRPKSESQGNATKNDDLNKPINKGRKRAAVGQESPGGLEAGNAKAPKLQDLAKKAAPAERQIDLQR
Chain of UniProt Q9Y244 (Q9Y244 whole entry, looked up): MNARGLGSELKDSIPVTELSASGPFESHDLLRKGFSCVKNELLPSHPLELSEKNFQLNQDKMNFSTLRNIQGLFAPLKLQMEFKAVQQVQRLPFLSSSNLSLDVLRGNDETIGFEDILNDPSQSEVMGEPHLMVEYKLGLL
Chain of UniProt P42785 (P42785 whole entry, looked up): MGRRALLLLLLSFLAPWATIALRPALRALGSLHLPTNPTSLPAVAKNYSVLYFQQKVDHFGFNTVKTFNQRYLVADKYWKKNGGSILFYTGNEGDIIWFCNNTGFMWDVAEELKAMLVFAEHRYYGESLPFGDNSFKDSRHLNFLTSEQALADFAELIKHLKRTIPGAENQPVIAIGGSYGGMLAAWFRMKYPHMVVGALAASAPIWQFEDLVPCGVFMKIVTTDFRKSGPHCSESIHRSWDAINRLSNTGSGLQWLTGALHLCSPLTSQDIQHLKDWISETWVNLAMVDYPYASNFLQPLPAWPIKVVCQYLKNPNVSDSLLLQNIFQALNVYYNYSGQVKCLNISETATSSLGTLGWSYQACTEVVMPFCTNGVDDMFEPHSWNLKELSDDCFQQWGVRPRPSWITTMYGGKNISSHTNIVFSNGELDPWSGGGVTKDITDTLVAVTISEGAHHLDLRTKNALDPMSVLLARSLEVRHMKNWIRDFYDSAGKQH
Chain of UniProt Q13362 (Q13362 whole entry, looked up): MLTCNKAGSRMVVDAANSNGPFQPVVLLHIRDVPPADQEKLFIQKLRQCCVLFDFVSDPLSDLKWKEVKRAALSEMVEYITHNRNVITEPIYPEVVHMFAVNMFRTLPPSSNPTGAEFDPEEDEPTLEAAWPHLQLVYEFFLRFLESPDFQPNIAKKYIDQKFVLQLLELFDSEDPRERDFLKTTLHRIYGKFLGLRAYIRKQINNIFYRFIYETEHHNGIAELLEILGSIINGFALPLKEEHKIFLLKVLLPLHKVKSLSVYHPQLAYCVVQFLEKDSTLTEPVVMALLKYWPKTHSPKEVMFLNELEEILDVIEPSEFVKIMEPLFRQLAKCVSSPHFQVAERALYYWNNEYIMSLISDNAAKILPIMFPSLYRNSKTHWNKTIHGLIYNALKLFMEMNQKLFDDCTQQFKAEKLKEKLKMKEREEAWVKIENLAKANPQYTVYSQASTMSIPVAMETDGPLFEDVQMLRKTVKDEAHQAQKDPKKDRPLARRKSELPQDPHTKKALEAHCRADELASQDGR
Chain of UniProt Q9Y3E5 (Q9Y3E5 whole entry, looked up): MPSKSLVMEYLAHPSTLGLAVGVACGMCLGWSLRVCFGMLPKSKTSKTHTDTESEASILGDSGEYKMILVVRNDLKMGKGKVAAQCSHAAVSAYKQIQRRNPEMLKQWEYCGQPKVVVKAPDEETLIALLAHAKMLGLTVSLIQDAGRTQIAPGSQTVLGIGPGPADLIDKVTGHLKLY
Chain of UniProt Q969N2 (Q969N2 whole entry, looked up): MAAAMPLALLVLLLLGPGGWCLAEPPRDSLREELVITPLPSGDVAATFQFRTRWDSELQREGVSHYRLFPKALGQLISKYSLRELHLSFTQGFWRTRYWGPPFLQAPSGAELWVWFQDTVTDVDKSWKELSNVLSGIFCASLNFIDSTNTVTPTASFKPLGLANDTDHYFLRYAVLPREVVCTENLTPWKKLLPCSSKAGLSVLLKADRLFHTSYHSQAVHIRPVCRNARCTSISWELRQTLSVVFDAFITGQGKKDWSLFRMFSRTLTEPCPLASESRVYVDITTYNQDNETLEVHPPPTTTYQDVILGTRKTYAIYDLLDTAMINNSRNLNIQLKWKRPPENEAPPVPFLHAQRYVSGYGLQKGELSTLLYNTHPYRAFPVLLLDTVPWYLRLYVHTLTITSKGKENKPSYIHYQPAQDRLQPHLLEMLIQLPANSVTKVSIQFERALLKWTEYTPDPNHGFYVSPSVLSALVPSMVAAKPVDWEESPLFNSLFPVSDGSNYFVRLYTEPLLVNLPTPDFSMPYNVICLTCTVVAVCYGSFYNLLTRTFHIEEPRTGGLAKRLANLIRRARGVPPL
Chain of UniProt Q8WXF1 (Q8WXF1 whole entry, looked up): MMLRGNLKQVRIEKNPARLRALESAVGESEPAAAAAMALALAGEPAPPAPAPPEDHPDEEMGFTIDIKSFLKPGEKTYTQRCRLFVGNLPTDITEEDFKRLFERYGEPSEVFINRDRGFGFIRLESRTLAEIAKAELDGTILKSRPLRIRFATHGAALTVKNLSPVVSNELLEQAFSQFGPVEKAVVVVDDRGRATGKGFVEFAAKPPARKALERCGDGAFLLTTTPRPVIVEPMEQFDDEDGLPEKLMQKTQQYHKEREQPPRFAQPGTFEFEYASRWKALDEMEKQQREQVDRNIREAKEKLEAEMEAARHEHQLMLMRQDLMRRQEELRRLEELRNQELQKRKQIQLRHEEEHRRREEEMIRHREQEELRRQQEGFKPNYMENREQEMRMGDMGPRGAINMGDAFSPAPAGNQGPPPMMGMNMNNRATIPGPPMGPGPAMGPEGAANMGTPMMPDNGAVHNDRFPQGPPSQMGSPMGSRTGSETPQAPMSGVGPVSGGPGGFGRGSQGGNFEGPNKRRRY
Chain of UniProt Q9UBV8 (Q9UBV8 whole entry, looked up): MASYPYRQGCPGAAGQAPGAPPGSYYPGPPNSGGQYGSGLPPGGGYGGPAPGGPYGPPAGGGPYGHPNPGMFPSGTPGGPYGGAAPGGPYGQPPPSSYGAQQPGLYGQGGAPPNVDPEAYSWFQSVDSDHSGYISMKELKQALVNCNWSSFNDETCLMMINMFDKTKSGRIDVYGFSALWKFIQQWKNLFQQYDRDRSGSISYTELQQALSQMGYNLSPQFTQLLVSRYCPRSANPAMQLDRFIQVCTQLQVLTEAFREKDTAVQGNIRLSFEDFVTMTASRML
Chain of UniProt Q96PU8 (Q96PU8 whole entry, looked up): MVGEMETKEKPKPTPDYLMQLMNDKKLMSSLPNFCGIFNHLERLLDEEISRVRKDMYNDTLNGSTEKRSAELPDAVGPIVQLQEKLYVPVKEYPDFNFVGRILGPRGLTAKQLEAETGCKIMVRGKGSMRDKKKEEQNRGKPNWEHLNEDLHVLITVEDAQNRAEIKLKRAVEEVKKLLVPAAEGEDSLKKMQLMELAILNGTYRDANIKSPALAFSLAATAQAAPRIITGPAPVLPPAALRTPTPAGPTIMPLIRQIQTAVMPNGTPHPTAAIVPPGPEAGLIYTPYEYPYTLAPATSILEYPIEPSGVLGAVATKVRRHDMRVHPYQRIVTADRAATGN
Chain of UniProt Q96A00 (Q96A00 whole entry, looked up): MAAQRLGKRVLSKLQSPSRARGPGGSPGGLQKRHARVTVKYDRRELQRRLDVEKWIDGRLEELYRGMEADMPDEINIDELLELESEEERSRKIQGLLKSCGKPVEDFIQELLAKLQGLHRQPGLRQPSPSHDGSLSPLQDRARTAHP
Chain of UniProt O00628 (O00628 whole entry, looked up): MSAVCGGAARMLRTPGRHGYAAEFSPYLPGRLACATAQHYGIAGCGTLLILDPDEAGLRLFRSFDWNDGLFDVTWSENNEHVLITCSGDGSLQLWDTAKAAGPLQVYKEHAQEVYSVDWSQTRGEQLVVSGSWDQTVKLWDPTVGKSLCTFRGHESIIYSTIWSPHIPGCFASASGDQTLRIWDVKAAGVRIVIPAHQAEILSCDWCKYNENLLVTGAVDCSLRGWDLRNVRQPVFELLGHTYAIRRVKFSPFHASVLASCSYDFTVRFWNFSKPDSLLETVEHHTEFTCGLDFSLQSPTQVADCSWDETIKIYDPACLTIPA

Target	log2 fold change [1]	log2 fold change (crizotinib)	log2 fold change [2]	log2 fold change [3]	log2 fold change (duvelisib)	log2 fold change (gandotinib)	log2 fold change (tozasertib)	log2 fold change [4]	log2 fold change (doramapimod)	log2 fold change (ispinesib)	log2 fold change (bafetinib)	log2 fold change [5]	log2 fold change (nilotinib)	log2 fold change [6]	log2 fold change (dasatinib)	log2 fold change [7]	log2 fold change [8]	log2 fold change [9]	log2 fold change (tipifarnib)	log2 fold change (mubritinib)
PTPMT1 (UniProt Q8WUK0)	0.086	-0.546 (active)	0.039	-0.026	0.118	-0.125	-0.001	0.109	-0.036	-0.429 (active)	-0.16	-0.003	0.069	-0.013	-0.138	0.029	-0.056	-0.132	0.026	-0.006
PPP2R5C isoform 5 (UniProt Q13362)	-0.054	-0.071	0.023	-0.05	0.009	-0.024	-0.019	0.069	-0.043	0.007	-0.024	0.005	-0.168	-0.026	-0.227	0.026	0.031	-0.06	-0.099	0.042
PAK4 (UniProt O96013)	-0.028	-0.033	0.058	-0.017	0.037	-0.028	-0.013	0.021	-0.042	-0.111	-0.072	0.011	-0.016	0.352 (active)	-0.068	0.01	0.04	0.007	0.015	-0.092
PRCP (UniProt P42785)	0.012	-0.078	-0.088	-0.037	0.045	0.006	0.036	-0.037	-0.034	-0.096	-0.209	-0.018	0.011	0.009	-0.021	-0.009	0.02	0.008	0.055	0.057
POMP (UniProt Q9Y244)	-0.086	-0.059	-0.023	-0.076	0.055	0.027	0.001	-0.245	-0.143	0.108	-0.097	-0.101	0.142	-0.093	0.006	-0.092	0.079	0.156	0.116	0.01
PEX7 (UniProt O00628)	-0.011	-0.037	0.121	0.024	0.04	-0.005	-0.042	0.145	0.002	-0.078	0.101	-0.025	-0.047	0.048	-0.025	-0.007	0.05	0.04	0.034	0.085
PLK1 (UniProt P53350)	-0.113	-0.105	-0.194	0.031	0.012	0.095	0.037	-0.1	0.032	0.01	-0.048	0.003	-0.062	-1.37 (active)	-0.125	0.152	0.006	-0.013	0.019	0.003
PEF1 (UniProt Q9UBV8)	0.119	0.094	0.059	-0.102	0.103	-0.019	0.06	0.019	-0.091	0.208	-0.106	0.089	-0.005	0.012	-0.047	-0.013	0.132	0.113	-0.126	0.099
PSPC1 (UniProt Q8WXF1)	-0.068	0.076	-0.044	0.088	-0.03	-0.09	0.01	0.04	-0.028	-0.217	0.015	0.088	-0.004	-0.179	-0.02	-0.112	-0.003	0	-0.004	-0.033
PTRH2 (UniProt Q9Y3E5)	0.02	0.081	0.061	-0.098	0.051	-0.02	0.001	-0.001	-0.074	0.181	-0.022	0.017	0.039	-0.011	-0.004	0.046	0.044	-0.019	0.042	-0.009
QKI (UniProt Q96PU8)	-0.057	0.075	0.046	-0.079	0.032	-0.093	0.027	0.034	0	-0.034	-0.001	0.058	-0.015	-0.105	-0.029	-0.093	-0.007	-0.036	-0.015	0.003
PSMC5 (UniProt P62195)	0.025	0.001	-0.07	0.057	-0.028	0.017	0.04	0.036	0.028	-0.007	0.078	0.035	-0.041	0.035	0.033	-0.014	-0.113	-0.006	0.09	-0.014
PDS5A (UniProt Q29RF7)	0.03	-0.383	0.063	0.043	0.053	-0.099	0.117	0.182	-0.057	-0.127	-0.055	0.008	-0.397	-0.164	-0.3	0.001	0.08	0.123	-0.231	0.157
PPP1R14A (UniProt Q96A00)	0.078	0.011	0.005	0.003	0.06	0.106	-0.017	-0.049	-0.086	0.319	-0.058	0.026	-0.01	0.013	0.019	0.026	0.076	-0.055	0	0.033
PPP2R5C isoform 4 (UniProt Q13362)	0.031	-0.021	-0.177	0.029	0.066	-0.011	-0.055	-0.01	-0.06	-0.036	-0.032	-0.019	-0.05	-0.025	-0.058	-0.008	0.037	0.052	-0.093	0.095
PIGT (UniProt Q969N2)	0.033	0.023	-0.017	0.005	-0.045	-0.029	0.029	0.047	0.036	0	-0.042	0	-0.029	0.046	-0.031	-0.028	-0.011	0.003	-0.029	-0.037
